# Compound activity deposited in PubChem BioAssay by Broad Institute.
# DENV2 CPE: inhibitors of DENV2 cytopathic effect, primary screen, cell-based, plate reader, single concentration; DENV2-infected cells, cytopathic effect rescue; CPE inhibition, % at 9.99 µM; actives 1.7% (n = 350,000); AID 651640, 2012; in the data active means CPE inhibition above about 20%, passing the limit was not always enough; inconclusive means no clear call, values can overlap the other calls; tested in BHK-21 cells
# ERAP1 HTS inh: human ERAP1 aminopeptidase inhibitors, primary screen, biochemical, single point, plate reader | inhibition, % at 10.7 µM | AID 652197, 2013 | recombinant ERAP1, Leu-AMC fluorescence, 60 min | actives 0.15% (n = 340,000);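 active means mean replicate inhibition of at least 30%, or all replicates individually reaching that 30% level; inactive means mean below 30% and not every replicate reaching it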
# PDI inh: inhibitors of human PDI, primary screen, biochemical, turbidity, single point, plate reader; Protein disulfide-isomerase (Homo sapiens), P07237; PDI insulin aggregation turbidity, A650, 90 min; inhibition, % at 10 µM; actives 0.052% (n = 350,000);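 active means mean inhibition across replicates of 30% or more, whatever share of single replicates reach that level; inconclusive means mean inhibition below 30% while every single replicate reaches 30%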
# Target sequence (P07237 whole entry, looked up): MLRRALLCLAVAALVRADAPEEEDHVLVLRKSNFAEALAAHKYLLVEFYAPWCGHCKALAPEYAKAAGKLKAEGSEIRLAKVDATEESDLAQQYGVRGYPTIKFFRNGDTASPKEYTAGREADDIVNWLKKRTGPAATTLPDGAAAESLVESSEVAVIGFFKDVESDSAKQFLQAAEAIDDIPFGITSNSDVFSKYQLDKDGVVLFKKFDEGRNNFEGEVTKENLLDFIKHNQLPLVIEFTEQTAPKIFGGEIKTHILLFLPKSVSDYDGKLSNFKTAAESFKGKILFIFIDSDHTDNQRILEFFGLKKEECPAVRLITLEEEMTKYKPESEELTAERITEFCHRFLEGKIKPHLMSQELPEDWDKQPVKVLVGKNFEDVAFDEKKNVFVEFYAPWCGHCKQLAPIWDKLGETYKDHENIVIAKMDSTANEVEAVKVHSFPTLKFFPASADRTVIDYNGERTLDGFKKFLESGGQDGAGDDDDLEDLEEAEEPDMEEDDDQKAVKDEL
# AF4-AF9 inh: inhibitors of AF4 peptide binding to AF9, primary screen, biochemical, AlphaScreen, biotin-AF4 peptide, FLAG-AF9, single point | Protein AF-9 (Homo sapiens), P42568 | inhibition, % at 10 µM | AID 651704, 2012 | actives 0.47% (n = 350,000);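 active means every replicate reaching a set inhibition limit, whatever the replicate mean, cut at about 25% in these data; inconclusive means mean inhibition reaches that limit but some replicates miss it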
# ERp5 inh: inhibitors of ERp5-driven insulin aggregation, primary screen, biochemical, turbidity, absorbance 650 nm, single point; inhibition, % at 9.99 µM; AID 651711, 2012; 90 min; Protein disulfide-isomerase A6 (Homo sapiens), Q15084; actives 0.05% (n = 350,000);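 active means mean replicate inhibition above about 25%, with every replicate also reaching it, limit read from the data, passing the limit was not always enough; inconclusive means only one of those two criteria met; inactive means neither criterion met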
# Numbers stand for hits; 0 = inactive; ? = inconclusive; - = no result shown; ! = repeats disagree. Compounds with a hit are over-represented: about 1.8% of the library has one in this group of screens.
SMILES,DENV2 CPE,ERAP1 HTS inh,PDI inh,AF4-AF9 inh,ERp5 inh
Cc1ccc(S(=O)(=O)NC[C@H]2CC[C@@H]3[C@@H](CN3Cc3cc(-c4ccccc4)on3)O2)cc1,0,0,-,0,0
N#CCSc1ccccc1NC(=O)CN1C(=O)C(=O)N(Cc2ccccc2)C1=O,40.6,0,0,0,0
O=C(NC1CCCC1)C(C1CC1)n1c(C2CC2)nc2ccccc21 (stereo unspecified),0,0,-,-,0
O=C(Oc1ccccc1)c1cccc2cccc(C(=O)Oc3ccccc3)c12,0,0,-,0,0
C[C@@H]1CN([C@@H](C)CO)C(=O)c2cc(NS(=O)(=O)c3cccs3)ccc2O[C@@H]1CN(C)C(=O)Nc1ccc(F)cc1,0,0,-,47,0
C/C=C/c1ccccc1[C@@H]1[C@@H](C#N)N(C(=O)CN2CCOCC2)[C@H]1CO,0,0,-,0,0
Cc1cccc(CCNC(=O)Cc2ccc(NC3=NC4CS(=O)(=O)CC4S3)cc2)c1 (stereo unspecified),0,0,-,47.0,0
CCOc1ccccc1C1C(C(=O)Nc2ccccc2OC)=C(C)Nc2nc(CCCO)nn21 (stereo unspecified),57,0,0,0,0
O=C(Nc1ccccc1)C1=C[C@H](C2CC2)C[C@H](OCCCCO)O1,24!,0,0,0,0
C[C@H](CO)N1C[C@H](C)[C@H](CN(C)S(=O)(=O)c2cccs2)Oc2ccc(NS(=O)(=O)c3ccc(F)cc3)cc2C1=O,0,0,-,0,0
CNC[C@@H]1OCCCC[C@H](C)Oc2ccc(NS(=O)(=O)c3c(C)noc3C)cc2C(=O)N([C@@H](C)CO)C[C@H]1C,123,-,-,-,-
C[C@@H]1CN([C@@H](C)CO)C(=O)c2cccc(NC(=O)Nc3ccc(F)cc3)c2O[C@@H]1CN(C)Cc1ccc(Oc2ccccc2)cc1,55!,0,0,0,0
CCN(CC)CCCNC(CC(=O)Nc1cccc([N+](=O)[O-])c1)C(=O)O (stereo unspecified),30,0,0,0,0
COc1ccc(Nc2ccc([N+](=O)[O-])cn2)cc1,0,0,0,0,0
C[C@@H]1CCCCO[C@@H](CN(C)C(=O)Nc2ccc(F)cc2)[C@H](C)CN([C@H](C)CO)C(=O)c2cc(NS(=O)(=O)c3ccc(Cl)cc3)ccc2O1,0,0,-,0,0
COc1ccc(S(=O)(=O)N(C)C[C@H]2Oc3ccc(NS(=O)(=O)c4cn(C)cn4)cc3CC(=O)N([C@@H](C)CO)C[C@@H]2C)cc1,0,0,-,0,0
COc1ccc(NC(=O)Nc2ccc3c(c2)C(=O)N([C@H](C)CO)C[C@H](C)[C@@H](CN(C)C(=O)Cc2ccccc2)OCCCC[C@H](C)O3)cc1,58,0,-,0,0
CCCn1c(NCc2ccc(N(C)C)cc2)nc2ccccc21,23.9,0,0,0,0
CN(C)C(=O)c1cccc(-c2ccc([C@@H]3[C@H]4CN(C(=O)C5CCCCC5)CC(=O)N4[C@H]3CO)cc2)c1,0,0,-,0,0
Cc1nnc(NC(=O)CCn2c(=O)oc3ccc(Cl)cc32)s1,23.5,0,0,0,0
CCOc1ccccc1N(CC(=O)NCCOC)C(=O)CCC(=O)Nc1ccccn1,0,0,0,0,0
O=C(C[C@H]1C[C@@H]2c3cc(NC(=O)Nc4ccc(C(F)(F)F)cc4)ccc3O[C@@H]2[C@H](CO)O1)NCc1ccccn1,0,0,-,0,0
CC(C)CC#Cc1cnc2c(c1)C(=O)N([C@@H](C)CO)C[C@@H](C)[C@@H](CN(C)C(=O)Cc1ccncc1)O2,28,0,-,0,0
C[C@@H]1CCCCO[C@H](CN(C)C(=O)NC2CCCCC2)[C@H](C)CN([C@@H](C)CO)C(=O)c2cc(NC(=O)Nc3ccc(C(F)(F)F)cc3)ccc2O1,64,0,-,0,0
C[C@H]1CCCCO[C@@H](CN(C)C(=O)CCCN(C)C)[C@@H](C)CN([C@@H](C)CO)C(=O)c2cc(NC(=O)Cc3ccccc3)ccc2O1,0,0,-,0,0
Cc1ccc2c(C)c(C(=O)N(Cc3ccc(N(C)C)cc3)C3CCS(=O)(=O)C3)oc2c1 (stereo unspecified),0,0,-,38.1,0
N#C[C@H]1[C@@H](c2ccccc2C2=CCCCC2)[C@H](CO)N1S(=O)(=O)c1ccccc1,0,0,-,0,0
COc1ccc(C(C)(O)c2nc(-c3ccccc3C)cs2)cc1 (stereo unspecified),0,0,0,0,0
